Assay [1] can be described thus: ACEA_ER_80hr: ACEA Biosciences xCELLigence Real-Time Cell Analysis on Estrogen Receptor Agonism for Proliferation (AID 2282667; active = hit-call score of the fitted dose curve at least 0.9, where 1 is the maximum). The settings on record: T47D proliferation, impedance (xCELLigence), 80 h. The gist of the method:
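T-47D cells monitored by electrical impedance (xCELLigence) with compound present throughout; 80 h timepoint, positive-direction fitting versus DMSO. Eight-point 1:4 dilutions from 100 uM final, duplicate plates.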

A short description of assay [2]: APR_HepG2_CellCycleArrest_24hr: Apredica 24-hour HepG2 Assay for Cell Cycle Arrest (AID 2282905).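 Also: cell cycle arrest scored as ratio of 2N to 4N nuclear DNA content.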 As to conditions: imaging, actives raise or lower the signal. A digest of the protocol: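 Cell cycle arrest is scored from nuclear DNA content measured by high-content imaging of Hoechst 33342-stained HepG2 cells following 24-hour treatment at ten concentrations up to 200 uM, with DMSO as baseline.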

Assay [3] is described as follows: APR_HepG2_NuclearSize_24hr: Apredica 24-hour HepG2 Assay for Nuclear Size (AID 2282907). The settings on record: high-content imaging, actives raise or lower the signal. A digest of the protocol:
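Compounds in DMSO (final 0.5%) were added to human HepG2 hepatoma cells at ten concentrations up to 200 uM for 24 hr. Fixed nuclei were stained with Hoechst 33342, and nuclear diameter was quantified from automated images.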

A short description of assay [4]: APR_HepG2_CellLoss_24hr: Apredica 24-hour HepG2 Assay for Cell Loss (AID 2282908).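 As to AC50: fit in both directions so a hit may be cell loss or gain.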 As to conditions: high-content imaging. A digest of the protocol: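 Cell number is quantified by fluorescence imaging of Hoechst 33342-stained nuclei following dosing at 0.39–200 uM in 0.5% DMSO. Curves are fitted in both directions from the DMSO baseline.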
Assay [5] can be described thus: APR_HepG2_MicrotubuleCSK_24hr: Apredica 24-hour HepG2 Assay for Microtubule CSK Stabilty (AID 2282909). The settings on record: HepG2 microtubule cytoskeleton imaging, actives raise or lower the signal. The gist of the method:
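Steps: dose HepG2 for 24 h (0.39–200 uM, 0.5% DMSO); fix 30 min in 3.7% formaldehyde at room temperature; permeabilize; stain alpha-tubulin 60 min; image microtubule cytoskeleton at 20x. Signal change fitted in both directions relative to DMSO.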

Assay [6] is described as follows: APR_HepG2_MitoticArrest_24hr: Apredica 24-hour HepG2 Assay for Mitotic Arrest (AID 2282910). The settings on record: high-content imaging, actives raise or lower the signal. A digest of the protocol: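 Compounds are dosed onto HepG2 cells across ten concentrations up to 200 uM for 24 hr. Cells are then fixed in 3.7% formaldehyde, permeabilised, and labelled for phospho-histone H3 and nuclei; images are scored by cell cycle analysis and fitted bidirectionally relative to DMSO.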

Assay [7] is described as follows: APR_HepG2_MitoMembPot_24hr: Apredica 24-hour HepG2 Assay for Mitochondrial Membrane Potential (AID 2282911). The settings on record: imaging, actives raise or lower the signal. A digest of the protocol: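 HepG2 cells exposed 24 h to 0.39–200 uM compounds in duplicate, 0.5% v/v DMSO final. MitoTracker Red CMXRos 250 nM loaded 30 min before formaldehyde fixation; high-content imaging at 20x, bidirectional fit versus DMSO.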

A short description of assay [8]: APR_HepG2_MitoMass_24hr: Apredica 24-hour HepG2 Assay for Mitochondrial Mass (AID 2282912). The settings on record: high-content imaging, actives raise or lower the signal. The gist of the method:
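The liver line HepG2 was dosed in duplicate across a 0.39–200 uM series, with final DMSO held at 0.5% v/v, and harvested at 24 hr. High-content imaging measured mitochondrial dye staining.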

The nature of assay [9]: APR_HepG2_p53Act_24hr: Apredica 24-hour HepG2 Assay for p53 Activation (AID 2282913).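 Also: p53 protein immunofluorescence averaged per cell in HepG2 with Hoechst nuclei.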 The settings on record: high-content imaging, actives raise or lower the signal. A digest of the protocol: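 HepG2 cells exposed 24 h to compounds at 0.39–200 uM in duplicate, 0.5% v/v DMSO final; fixed, permeabilized, stained with anti-p53 antibody and Hoechst 33342; fluorescence imaging; bidirectional curve fit versus DMSO.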

Assay [10] is described as follows: APR_HepG2_CellCycleArrest_72hr: Apredica 72-hour HepG2 Assay for Cell Cycle Arrest (AID 2282914). As to conditions: high-content imaging, actives raise or lower the signal. The gist of the method:
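HepG2 cells exposed 72 h in duplicate to 0.39–200 uM compound, 0.5% DMSO final. Formaldehyde-fixed, Hoechst 33342-stained nuclei imaged at 20x, six fields per well; DNA content per valid cell quantified by cell-cycle image analysis, bidirectional fit versus DMSO.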

The nature of assay [11]: APR_HepG2_CellLoss_72hr: Apredica 72-hour HepG2 Assay for Cell Loss (AID 2282915). The settings on record: high-content imaging. A digest of the protocol:
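Cell number comes from Hoechst 33342-labelled nuclei, imaged at 20x after 3.7% formaldehyde fixation. Dosing was 0.39–200 uM, ten concentrations in duplicate, 0.5% DMSO final, for 72 h. Bidirectional fit relative to DMSO baseline.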

Assay [12] is described as follows: APR_HepG2_P-H2AX_72hr: Apredica 72-hour HepG2 Assay for H2AX Phosphorylation (AID 2282916).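 Also: phospho-histone H2A.x immunostain intensity per cell marking DNA damage.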 As to conditions: imaging, actives raise or lower the signal. A digest of the protocol:
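Following 72 hr treatment with 0.39–200 uM compound, HepG2 cells were formaldehyde-fixed, permeabilized and stained for phospho-H2A.x; signal was measured by high-content imaging and fitted bidirectionally against DMSO controls.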

The nature of assay [13]: APR_HepG2_MitoMembPot_72hr: Apredica 72-hour HepG2 Assay for Mitochondrial Membrane Potential (AID 2282917). As to conditions: imaging, actives raise or lower the signal. The gist of the method: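 Membrane potential read by MitoTracker Red CMXRos (250 nM, 30 min, pre-fixation) fluorescence imaging of HepG2 after 72 hr exposure. Ten concentrations, 0.39–200 uM, duplicate wells, 0.5% DMSO; fitted in both directions against DMSO baseline.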

The nature of assay [14]: APR_HepG2_MitoticArrest_72hr: Apredica 72-hour HepG2 Assay for Mitotic Arrest (AID 2282918). The settings on record: high-content imaging, actives raise or lower the signal. A digest of the protocol:
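HepG2 cells treated 72 h at 0.39–200 uM, 0.5% DMSO final; formaldehyde-fixed, stained with Hoechst 33342 and phospho-histone H3 antibody, imaged by high-content fluorescence; bidirectional fit versus DMSO.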

A short description of assay [15]: APR_HepG2_MicrotubuleCSK_72hr: Apredica 72-hour HepG2 Assay for Microtubule CSK Stabilty (AID 2282919). As to conditions: HepG2 microtubule cytoskeleton, high-content imaging, actives raise or lower the signal. The gist of the method:
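Read-out is tubulin fluorescence intensity from high-content imaging of HepG2 cells, with nuclei identified by Hoechst 33342. Treatment lasts 72 h at 0.39–200 uM, and curves are fitted bidirectionally against the DMSO negative control.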

The nature of assay [16]: APR_HepG2_P-H2AX_24hr: Apredica 24-hour HepG2 Assay for H2AX Phosphorylation (AID 2282920). As to conditions: high-content imaging, actives raise or lower the signal. The gist of the method: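 HepG2 cells dosed 24 h at 0.39–200 uM (10 points, duplicate, 0.5% DMSO final). Formaldehyde-fixed and permeabilized, then immunostained for phospho-H2A.x with Hoechst. Fluorescence quantified by high-content imaging, fitted bidirectionally versus DMSO.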

The nature of assay [17]: APR_HepG2_StressKinase_72hr: Apredica 72-hour HepG2 Assay for Stress Kinase (AID 2282921). As to conditions: HepG2 stress kinase (phospho-c-Jun) imaging, actives raise or lower the signal. A digest of the protocol: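 Fluorescence intensity of Cy3-tagged anti-phospho-c-Jun antibody, quantified per cell from Hoechst-defined nuclei across six images per well, served as the read-out following 72 h exposure (0.39–200 uM, 0.5% v/v DMSO).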

The nature of assay [18]: APR_HepG2_StressKinase_24hr: Apredica 24-hour HepG2 Assay for Stress Kinase (AID 2282922). As to conditions: HepG2 stress kinase (phospho-c-Jun) imaging, actives raise or lower the signal. The gist of the method: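 HepG2, 24 hr dosing, 0.39–200 uM in duplicate, 0.5% DMSO; formaldehyde fix (3.7%), 0.5% Triton X-100; anti-phospho-c-Jun + Cy3 secondary, Hoechst counterstain; ArrayScan imaging; bidirectional curve fit vs DMSO baseline.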

Assay [19] can be described thus: APR_HepG2_p53Act_72hr: Apredica 72-hour HepG2 Assay for p53 Activation (AID 2282923).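 Also: average cellular p53 protein immunofluorescence intensity in HepG2 cells.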 As to conditions: high-content imaging, actives raise or lower the signal. The gist of the method: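 HepG2 monolayers receive test compounds in duplicate at ten concentrations (0.39 through 200 uM) for 72 hr. They are then formaldehyde-fixed, antibody-labelled for p53, Hoechst-stained and imaged, with activity fitted bidirectionally versus DMSO.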

The nature of assay [20]: APR_HepG2_MitoMass_72hr: Apredica 72-hour HepG2 Assay for Mitochondrial Mass (AID 2282924).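 Also: MitoTracker Red CMXRos stain intensity per cell imaged as mitochondrial mass.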 The settings on record: high-content imaging, actives raise or lower the signal. The gist of the method:
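HepG2, 72 hr cmpd, 10 conc 0.39–200 uM in dup, DMSO 0.5% v/v. MitoTracker Red CMXRos 250 nM 30 min pre-fix; formaldehyde 3.7% fix 30 min RT. HCS imaging, gain/loss fit vs DMSO.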

Several values for one entry are separate records, joined by “and”; a condition that tells them apart may be missing. Identical values can stand only once. Records with an inconclusive call do not appear. Activity calls are given as the source filed them. The calls were made as follows, unless noted: active = hit-call score of the fitted dose curve at least 0.9, where 1 is the maximum; inactive = score below 0.9.

Broadly, the AC50 is the midpoint of the concentration-response curve, whichever way the signal moves. `FC(F)(I)C(F)(F)C(F)(F)C(F)(F)C(F)(F)C(F)(F)I`: the concentration at half-maximal activity (AC50) in assay [1] was 6.86 nM (active) and 252 nM (active).

Turning to `CC[C@H](c1ccc(O)cc1)[C@@H](CC)c1ccc(O)cc1`, the AC50 in assay [1] was 6.89 nM (active) and 5.23 nM (active) and 2.6 nM (active); in assay [7] it was 0.0485 µM (active). The call in [2], in assay [3], in assay [4], in [5], in assay [6] and in [8] was inactive. In addition, the call in assay [9], in assay [10], in [11], in assay [12], in [13] and in assay [14] was inactive. Moreover, the outcome in assay [15], in assay [16], in [17], in [18], in assay [19] and in assay [20] was inactive.

`CC(C)(C)c1ccc(O)c(C(C)(C)C)c1`: the compound was called inactive in assay [1], in assay [2], in [3], in assay [5], in [6] and in assay [8]. Further, the compound was called inactive in assay [9], in [10], in [13], in assay [14], in assay [15] and in [20]. Further, the AC50 is 38.5 µM (active) in assay [4]; 8.96 µM (active) in assay [7]; 66 µM (active) in assay [11]; 36.5 µM (active) in assay [12]; 42.8 µM (active) in [16]; 56.6 µM (active) in assay [17]. Besides, the figures for the half-maximal activity concentration (AC50) in assay [18] and in [19] were 48.3 µM (active) and 20.3 µM (active), respectively.

Take `COC(=O)CCCCC(=O)OC`: the compound was classed as inactive in assay [1], in assay [2], in assay [3], in assay [4], in assay [5] and in [6]. Besides, the compound was called inactive in assay [7], in assay [8], in [9], in assay [10], in [11] and in [12]. Besides, the compound was classed as inactive in assay [13], in assay [14], in [15], in assay [16], in assay [17] and in [19]. For the same compound, in [20], the result was inactive.

`CCOC(=O)CC(O)(CC(=O)OCC)C(=O)OCC`: the AC50 in assay [1] was 750 nM (active). The call in assay [2], in [3], in assay [4], in [5], in [6] and in [7] was inactive. In addition, the call in assay [8], in [9], in assay [10], in [11], in assay [12] and in assay [13] was inactive. Also, the call in [14], in assay [15], in assay [16], in assay [17], in [19] and in assay [20] was inactive.

For `O=C(O)c1ccccc1C(c1ccc(O)cc1)c1ccc(O)cc1`, the result in assay [1], in assay [2], in assay [3], in assay [4], in assay [5] and in assay [6] was inactive. For the same compound, the outcome in [7], in assay [8], in assay [12], in [13], in [14] and in assay [15] was inactive. In addition, the result in [16], in assay [17] and in assay [20] was inactive. The values for the AC50 in assay [10] and in assay [11] were 100 µM (active) and 80.2 µM (active), respectively.

On to `CC(C)(C)c1cc(C(C)(C)C)c(O)c(C(C)(C)C)c1`, for which the AC50 was 10600 nM (active) in assay [1], 39.1 µM (active) in [11] and 0.357 µM (active) in assay [19]. The call in assay [2], in assay [3], in assay [4], in [5], in assay [6] and in assay [7] was inactive. Also, the compound was called inactive in assay [8], in assay [9], in assay [10], in [12], in [13] and in assay [14]. Moreover, the call in [15], in assay [16], in assay [17], in assay [18] and in assay [20] was inactive.

Values taken from PubChem BioAssay (EPA / NIEHS).
